{
  "source": "PubChem BioAssay (NCI)",
  "note": "About 83,000 compounds went through this panel and 20% of them were active in at least one assay; those are over-represented in the sample as a whole.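 96-well plates, one dose, 48 hours. Percent growth reported; active if below 10.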 The source made the active and inactive calls.",
  "data": [
    {"tested_on": "MDA-MB-468 breast", "assay": "NCI-60 one-dose screen, 48 h (100 = growth as untreated, 0 = no growth, -100 = all killed)", "conditions": "10 µM unless noted", "values": [
      {"smiles": "O=C1C(=O)c2c(ccc3ccccc23)-c2ccccc21", "growth": "-79.9% (active)"},
      {"smiles": "CCN1C(=O)N(CC)C2C1NN=c1s/c(=C\\c3ccco3)c(=O)n12", "note": "(stereo not given)", "growth": "13.8% (inactive)"},
      {"smiles": "COc1ccc(-c2cc(-c3cccnc3)nc3sc4c(=O)[nH]c(-c5ccc(Cl)cc5)nc4c23)cc1OC", "growth": "97.8% (inactive)"},
      {"smiles": "C#CCOc1ccccc1/C=N/Nc1nc(-c2ccc(Cl)cc2)cs1", "growth": "95.6% (inactive)"},
      {"smiles": "O=C(Nc1nn2c(-c3cc(C(F)(F)F)cc(C(F)(F)F)c3)nnc2s1)C1CCCC1", "growth": "-17.2% (active)"},
      {"smiles": "O=C(O)CCCN1C(=O)/C(=C/c2cn(-c3ccccc3)nc2-c2ccc([N+](=O)[O-])cc2)SC1=S", "growth": "73.5% (inactive)"},
      {"smiles": "O=C1Nc2ccc(Br)cc2/C1=N/c1n[nH]c(=S)s1", "growth": "103% (inactive)"},
      {"smiles": "C#Cc1cccc(NC(=O)c2ccc(NC(=O)C=C)cc2)c1", "growth": "14.6% [8.25 µM] (inactive)"},
      {"smiles": "CCOC(=O)Nc1ccc2c3c(cccc13)-c1ccccc1-2", "growth": "-11.5% (active)"},
      {"smiles": "N#CCc1ccc([N+](=O)[O-])cc1", "growth": "96.8% (inactive)"},
      {"smiles": "COc1cc(O)c2c(c1)/C=C/C[C@H](O)[C@H](O)C(=O)/C=C\\C[C@H](C)OC2=O", "growth": "-24.3% (active)"},
      {"smiles": "N#Cc1c(-c2cccs2)cc(-c2cnccn2)nc1SCC(=O)N/N=C/c1cccs1", "growth": "64.6% (inactive)"},
      {"smiles": "COc1ccc(OC)c2c1[nH]c(=O)c1c3ccccc3cn21", "growth": "-23.3% (active)"},
      {"smiles": "O=c1oc2ccccc2c(Cl)c1Cl", "growth": "4.65% (active)"},
      {"smiles": "COc1ccc2[nH]cc(-c3nc(-c4c[nH]c5c(Cl)nccc45)cs3)c2c1", "growth": "34.1% (inactive)"},
      {"smiles": "Cc1cc2c(C#N)n3c(c2cc1C)C(=O)C(c1ccccc1)Oc1ccccc1-3", "note": "(stereo not given)", "growth": "50% (inactive)"},
      {"smiles": "CCOC(=O)c1nn(C2CCCCO2)c2ccc(NS(=O)(=O)c3ccc(C)cc3)cc12", "note": "(stereo not given)", "growth": "105% (inactive)"},
      {"smiles": "CO[C@H]1C[C@@H]2CC[C@@H](C)[C@@](O)(O2)C(=O)C(=O)N2CCCC[C@H]2C(=O)O[C@H]([C@H](C)C[C@@H]2CC[C@@H](OCCO)[C@H](OC)C2)CC(=O)[C@H](C)/C=C(\\C)[C@@H](O)[C@H](OC)C(=O)[C@H](C)C[C@H](C)\\C=C/C=C/C=C/1C", "growth": "26.9% (inactive)"},
      {"smiles": "Cn1cc(-c2noc(-c3cn(C)c4ncc(F)cc34)n2)c2cc(Cl)ccc21", "growth": "52.9% (inactive)"},
      {"smiles": "Fc1ccc2nc(-c3cnn4cccnc34)sc2c1", "growth": "-2.57% (active)"},
      {"smiles": "Oc1ccc(CNNc2ccnc3c(O)cccc23)c2cccnc12", "growth": "64.3% (inactive)"},
      {"smiles": "S=c1ccnc[nH]1", "growth": "122% (inactive)"},
      {"smiles": "COc1ccc(/C(C)=C(\\c2ccc(Cl)cc2)c2ccc(OCCCN(C)C)cc2)cc1F", "growth": "75.7% (inactive)"},
      {"smiles": "COc1cc(C2=C(c3cn(C)c4ccccc34)COC2=O)cc(OC)c1OC", "growth": "16% (inactive)"},
      {"smiles": "Brc1ccc2c(c1)CN(C1CCCCC1)CO2", "growth": "110% (inactive)"},
      {"smiles": "CC(C)=CCc1cc(O)cc2c1OC(C=C(C)C)C1=C2C(=O)C2=C(NCCS2(=O)=O)C1=O", "note": "(stereo not given)", "growth": "-27% (active)"},
      {"smiles": "Nc1cccc2c1C(=O)c1cccc(NC(=O)c3ccccc3)c1C2=O", "growth": "10.6% (inactive)"},
      {"smiles": "Clc1ccc(-c2csc(N/N=C/c3nc4ccccc4n3C3CC3)n2)cc1", "growth": "90.1% (inactive)"},
      {"smiles": "Cc1nnc2nc(N)[nH]n2c1=O", "growth": "108% (inactive)"},
      {"smiles": "CC(=O)c1cc2c(N)c(C(=O)Nc3cccc(Cl)c3)sc2nc1C", "growth": "45.3% (inactive)"},
      {"smiles": "O=C(/C=C/c1ccc(Cl)cc1)c1ccccc1", "growth": "89.7% (inactive)"},
      {"smiles": "Cc1ccc(Cc2cnc(NC(=O)c3ccc4noc(-c5ccccc5)c4c3)s2)cc1", "growth": "91% (inactive)"},
      {"smiles": "CC(C)OC(=O)c1ccc2n1CCCc1cnc(Nc3ccccc3)nc1-2", "growth": "44.6% (inactive)"},
      {"smiles": "Nc1n[nH]c2ccc([C@@H]3Nc4ccc5[nH]ncc5c4[C@H]4C5C=CC(C5)[C@@H]34)cc12", "note": "(stereo not given in full)", "growth": "-12.2% (active)"},
      {"smiles": "Nc1c(S(=O)(=O)O)cc2c3c(cccc13)C(=O)OC2=O", "growth": "85.9% (inactive)"},
      {"smiles": "CCOC(OCC)c1cnc2nc(NC(C)=O)[nH]c(=O)c2n1", "growth": "109% (inactive)"},
      {"smiles": "Cc1cc(OCc2ccc(C(F)(F)F)cc2)c2c(c1)C(=O)C=C(NCCN1CCCC1)C2=O", "growth": "51.3% (inactive)"},
      {"smiles": "O=C(NCc1cn(Cc2cccc(Oc3ccccc3)c2)nn1)c1cccnc1Nc1ccc(F)cc1", "growth": "33.5% (inactive)"},
      {"smiles": "N#Cc1c(-c2ccccc2)nc(SCC(=O)Nc2nc(-c3ccc(Cl)cc3)cs2)[nH]c1=O", "growth": "85.7% (inactive)"},
      {"smiles": "CCCCCCn1c(-c2ccc(C(=O)O/N=C(\\N)c3ccc(OC)cc3)cc2)nc(-c2ccccc2)c1-c1ccccc1", "growth": "-6.91% (active)"}
    ]}
  ]
}
